# Source: PubChem BioAssay (National Center for Advancing Translational Sciences (NCATS))
# ELG1 repair inh = qHTS screen for small molecules that inhibit ELG1-dependent DNA repair in human embryonic kidney (HEK293T) cells expressing luciferase-tagged ELG1; HEK293T ELG1-luciferase reporter, luminescence, 16 h; DNA damage induced by 5-fluorouridine; Potency, µM (series often up to 46.1 µM), inactives show top-dose activity change, negative = inhibition, most hits filed as inhibitors; actives 2.3% (n = 330,000); AID 504467, 2011; also: potency is read from the fitted curve at half-maximal effect; nearly all actives have a fitted effect of over 55% in size
#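 HEK293T cells expressing luciferase-tagged ELG1 (2,000/well) received 5-Fluorouridine plus compound or DMSO for 16 hr at 37 °C. Luciferase was read by ONE-Glo luminescence after 30 min at room temperature.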
# DT40 TDP1 CPT = qHTS for Inhibitors of human tyrosyl-DNA phosphodiesterase 1 (TDP1): qHTS in cells in presence of CPT; chicken DT40 Tdp1-/-;hTDP1 cells + 20 nM CPT, ATP luminescence, 48 h; Potency, µM (top dose mostly 46.2 µM), inactives show top-dose activity change, negative = growth inhibition, usual class: inhibitors; actives 12% (n = 420,000); AID 686979, 2013; also: potency is read from the fitted curve at half-maximal effect; nearly all actives have a fitted effect of over 55% in size
#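 Chicken DT40 Tdp1-/- cells stably complemented with human TDP1 were seeded at 400 cells/well in medium containing 20 nM camptothecin, exposed to pin-transferred compounds, and grown at 37 °C for at least 48 hr. Viability was read as ATP luminescence.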
# Giardia killer = Small Molecules that selectively kill Giardia lamblia: qHTS; Giardia lamblia trophozoite viability; activity change, % at 7.66 µM, hits read low; actives 0.15% (n = 340,000); in the data active = activity change below about -80%; inconclusive = between about -30% and that limit;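 also: parasites exposed to compound for two days anaerobically before the ATP read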
#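 Killing of trophozoites was scored by loss of ATP luminescence after a 48 hrs anaerobic exposure to compounds at 37 deg C, using 100 cells per well.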
# TDP1 block = qHTS Assay for Inhibitors of Tyrosyl-DNA Phosphodiesterase (TDP1). Tyrosyl-DNA phosphodiesterase 1 (Homo sapiens), Q9NUW8. recombinant TDP1, AlphaScreen DNA substrate cleavage. Potency, µM (titrated, usually from 130 µM), for the others: at the top dose activity change, negative = inhibition, hits mostly inhibitors. actives 0.28% (n = 350,000). AID 485290, 2010; also: potency is read from the fitted curve at half-maximal effect; nearly all actives have a fitted effect of over 40% in size
# Target sequence (Q9NUW8 whole entry, looked up): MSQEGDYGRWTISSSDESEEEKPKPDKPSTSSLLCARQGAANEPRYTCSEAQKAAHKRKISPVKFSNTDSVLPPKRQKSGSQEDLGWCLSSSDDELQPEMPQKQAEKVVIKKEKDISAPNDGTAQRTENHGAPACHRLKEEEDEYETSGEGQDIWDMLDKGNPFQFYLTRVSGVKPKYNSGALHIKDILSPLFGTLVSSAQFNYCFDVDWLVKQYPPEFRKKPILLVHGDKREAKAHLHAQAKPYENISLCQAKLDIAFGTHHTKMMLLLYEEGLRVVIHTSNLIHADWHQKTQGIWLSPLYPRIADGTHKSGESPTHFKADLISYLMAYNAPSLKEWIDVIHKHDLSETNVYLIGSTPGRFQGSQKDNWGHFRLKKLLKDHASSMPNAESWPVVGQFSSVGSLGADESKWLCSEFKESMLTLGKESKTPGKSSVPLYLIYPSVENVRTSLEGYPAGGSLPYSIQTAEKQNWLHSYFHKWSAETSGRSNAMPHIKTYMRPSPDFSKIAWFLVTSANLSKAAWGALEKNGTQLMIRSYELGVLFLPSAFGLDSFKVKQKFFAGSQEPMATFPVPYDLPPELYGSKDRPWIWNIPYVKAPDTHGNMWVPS
#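 Signal: AlphaScreen proximity between streptavidin donor and anti-FITC acceptor beads on intact substrate. Reaction: Tdp1 1 nM, substrate 15 nM final, 5 min RT after 15 min compound preincubation.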
# IL1B secr inh = qHTS for Inhibitors of Inflammasome Signaling: IL-1-beta AlphaLISA Primary Screen; THP-1 LPS/ATP IL-1B secretion, AlphaLISA, 16 h; hits give low values; activity change, % at 57.5 µM; actives 4.7% (n = 360,000); in the data active = activity change below about -50%; inconclusive = mostly about -30% to -49%
#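 THP-1 cells pretreated 1 hr with compounds (up to 57.5 uM final), then stimulated with LPS (250 ng/mL final) plus ATP (1.25 mM final); secreted IL-1B measured by AlphaLISA after 16 hr, decreased signal indicating inhibition.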
# DT40 TDP1 no CPT = qHTS for Inhibitors of human tyrosyl-DNA phosphodiesterase 1 (TDP1): qHTS in cells in absence of CPT | DT40 Tdp1-/- hTDP1 cells, no CPT, ATP luminescence, 48 h | Potency, µM (highest dose often 46.2 µM), inactives show at the highest dose activity change, negative = growth inhibition, hits mostly inhibitors | actives 15% (n = 420,000) | AID 686978, 2013; also: potency is read from the fitted curve at half-maximal effect; nearly all actives have a fitted effect of over 55% in size
#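 Stably hTDP1-transfected Tdp1-null chicken DT40 cells were treated with library compounds minus camptothecin and grown for at least 48 hr at 37 °C, after which cellular ATP was quantified by luminescence.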
# * marks the source's active call; other numbers are inactive results; ? = inconclusive; nt = no result shown; [ ] = another dose, or the depositor's remark. In the library only some 19% were active in any assay of this set; here they are far more common. Unless noted, calls follow the shape of the dose curve; as a rule, active = well fitted curve in the direction sought with a large enough effect; inconclusive = small, poorly fitted or top-dose-only effect, or another doubt; inactive = no such curve, though single readings can be large; an effect the other way counts as inactive or inconclusive. % is scaled to controls: 0 for no effect and ±100 for the full control effect.
SMILES,ELG1 repair inh,DT40 TDP1 CPT,Giardia killer,TDP1 block,IL1B secr inh,DT40 TDP1 no CPT
CC(=O)c1ccc2c(c1)C1C=CCC1C(c1cc3c(cc1Br)OCO3)N2 (stereo unspecified),-1%,3.7µM*,-7,0%,97,4.6µM*
CCN1C(=NCc2cc(OC)c(OC)c(OC)c2)N[C@@H](c2ccccc2)C(C(=O)OC)=C1C,?,?,13,0%,-13,-16%
Oc1ccc(C[C@@H]2CNC(=S)N2CCc2cc(C(F)(F)F)cc(C(F)(F)F)c2)cc1,-29%,?,-16,nt,0,?
O=C(c1cc(Br)ccc1O)N(Cc1ccco1)Cc1cccs1,nt,?,9,5%,nt,?
Cc1ccc(-c2[nH]ncc2CNCc2ccccc2)cc1,nt,11µM*,0,1%,nt,18µM*
CC(C)CCNC(=O)CCCN1C(=O)c2ccccc2Sc2ncccc21,nt,15µM*,nt,5%,nt,?
COc1cc(/C=N\NC(=O)C2CC3C=CC2C3)ccc1O (stereo unspecified),20%,-12%,37,-5%,0,-26%
O=C(Cc1cccs1)N1CCN(S(=O)(=O)c2ccc(F)c(F)c2)CC1,11%,8%,-7,1%,0,9%
CCn1nnnc1SCC(=O)Nc1cc(OC)cc(OC)c1,3%,16µM*,?,3%,10,?
Cc1ccc(S(=O)(=O)N(C)[C@H]2C[C@H]3c4[nH]c5ccccc5c4CCN3C[C@H]2[C@H](C)O)cc1,nt,21µM*,nt,nt,-7,?
CC1=C(C(=O)OCc2ccc3c(c2)OCO3)C(c2cccc([N+](=O)[O-])c2)NC(=O)N1 (stereo unspecified),7.3µM*,?,-3,0%,-10,?
COCc1cc(C)nc(SCC(=O)Nc2ccc(C)c(C)c2)c1C#N,?,-13%,5,-3%,7,-23%
c1ccc(-c2csc(-c3nc4ccccc4[nH]3)n2)cc1,nt,17µM*,nt,25%[56.1 µM],nt,27µM*
COc1ccc(O[C@H]2C=C[C@@H](c3ccccc3)O[C@H]2COC(=O)CC/C(C)=N\OC[C@@H](C)[C@H](OCc2ccccc2)C(C)C)cc1,nt,nt,nt,6%[21 µM],nt,nt
COc1cc(C(=O)Nc2cc(C(F)(F)F)ccc2N2CCOCC2)ccc1OCC(=O)N1CCOCC1,14%,-9%,10,1%,-13,-2%
COc1cccc(C(=O)NC(C)c2nnc3n2CCN(CC=C(C)C)CC3)c1 (stereo unspecified),nt,-6%,nt,nt,nt,-19%
COc1ccc(-c2noc(N(c3cccc(Cl)c3)c3nc(-c4ccc(OC)c(OC)c4)no3)n2)cc1OC,nt,-4%,nt,6%,nt,-12%
CC(C)c1ccccc1NC(=O)Cn1c(-c2ccccc2Cl)nc2ccccc21,3%,-21%,6,-4%,9,-5%
COc1ccc2cc(C(=O)N3CCN(c4ccc(F)cc4)CC3)[nH]c2c1,-22%,-15%,8,nt,27,-16%
COc1ccc(NC(=O)c2oc3ccc(S(=O)(=O)N4CCC5(CC4)OCCO5)cc3c2C)cc1Cl,nt,8.2µM*,nt,5%,nt,9.2µM*
COc1cccc(Nc2nc(N)nc(CCl)n2)c1,?,13µM*,-11,7%,nt,?
CCC1CCc2nc3sc(C(=O)Nc4cccc(C(F)(F)F)c4)c(N)c3cc2C1 (stereo unspecified),nt,?,nt,nt,nt,18µM*
O=C(CN1CCN(S(=O)(=O)c2ccc(F)cc2)CC1)Nc1ccc(F)cc1F,?,-10%,25,4%,3,?
Cc1cc(F)ccc1-c1cc(C(=O)NC(C)C)[nH]n1,nt,-23%,nt,nt,-16,-20%
CCc1ccccc1OCC(=O)Nc1cccc(S(=O)(=O)NCc2ccco2)c1,?,18µM*,4,5%,?,?
SMILES,ELG1 repair inh,DT40 TDP1 CPT,Giardia killer,TDP1 block,IL1B secr inh,DT40 TDP1 no CPT
O=C(CN1CCCCC1)Nc1nc(-c2ccc(Cl)cc2)cs1,-3%,?,6,nt,-82*,-2%
CS(=O)(=O)NNC(=O)c1cc2cc3ccccc3nc2s1,14%,-5%,-2,2%,32,-19%
Cc1ccc(NC(=S)NNC(=O)CSc2nc3ccccc3c(=O)n2-c2ccc(C)cc2)cc1,-9%,-29%,-7,11%,11,16µM*
CCOc1ccccc1CN1[C@@H](c2ccc(OC)cc2)CC(C(=O)OC)(C(=O)OC)[C@H]1c1ccccc1,nt,?,nt,nt,-13,15µM*
CCCCCCCCCCOC(=O)Cn1c(COc2cccc(C)c2)[n+](C)c2ccccc21,-3%,7.3µM*,21,nt,-97*,4.6µM*
CN1CCN(c2ccc(S(=O)(=O)N3CCCCC3)cc2[N+](=O)[O-])CC1,?,4%,9,0%,17,-7%
CCC(=O)N1CCN(c2ccc(NC(=O)c3cc4ccccc4o3)cc2Cl)CC1,5.8µM*,9.2µM*,-6,3%,-115*,13µM*
CN(Cc1ccccc1)S(=O)(=O)c1ccc(Cl)c(C(=O)NCCCN2CCCC2=O)c1,nt,?,15,nt,24,16µM*
CCN(Cc1cnn(C)c1)C(=O)c1ccc2nc(Cc3ccccc3F)oc2c1,nt,?,nt,nt,14,21µM*
Cc1ccc(C(=O)/C=C/c2ccc3c(c2)OCCO3)c(O)c1,?,?,16,7%,-93*,?
Cc1ccc(C(=O)c2oc3ccccc3c2NC(=O)C(C)Oc2ccccc2Cl)cc1 (stereo unspecified),nt,-26%,nt,0%,nt,-27%
COc1cccc(-c2cnc3c(NC(C)=O)cc(-c4cccc(NS(C)(=O)=O)c4)cn23)c1,nt,26µM*,nt,nt,43,23µM*
N#CCCn1c(=O)c(-c2cccs2)nc2cnc(OCc3ccccc3)nc21,nt,14%,nt,nt,nt,-9%
O=C(CCCN1C(=O)/C(=C/c2ccccc2)SC1=S)Nc1ccccc1O,3%,?,3,4%,-93*,?
COc1ccc(-c2noc(N3CCC(C(=O)NCc4ccccc4Cl)CC3)n2)cc1,?,16µM*,34,nt,-2,26µM*
CNc1ccc(O)cc1,nt,nt,nt,15%,nt,nt
CCCNC(=O)Cn1ncc2c3ccccc3n(CCC)c2c1=O,nt,?,nt,4%,nt,15µM*
CCOC(=O)C(NC(=O)NCc1ccccc1)(OCC)C(F)(F)F (stereo unspecified),-33%,?,9,-3%,0,23µM*
CCOC(=O)c1ccc(NC(=O)Nc2ccc(Cl)cn2)cc1,0%,-17%,-12,3%,0,-18%
